Measurements reported in the supplement of paper PMC6555819.

How the values were obtained:
Assay in all cases: PBM binding z-score (relative to random genomic background probes); higher = stronger binding; sequences stand for … in GC…GCGATTGACAGCGTAGAATGAAGG
[1] = tested on: FXR:RXRa (NR concentration 270 nM, RXRa partner concentration 90 nM)
In short: (§1)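 Binding z-scores were set against random background probes. The data came from custom Agilent 4×180K protein-binding microarrays carrying double-stranded probes with 34-nt variable regions, incubated 1 h with ligand-free nuclear receptor dimers. Partner-specific antibodies detected binding, and scanned fluorescence was regression-normalized.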

[2] = tested on: LXRa:RXRa (NR concentration 270 nM, RXRa partner concentration 90 nM)
In short: as §1

[3] = tested on: LXRa homodimer (NR concentration 270 nM)
In short: as §1

[4] = tested on: LXRb:RXRa (NR concentration 270 nM, RXRa partner concentration 90 nM)
In short: as §1

[5] = tested on: LXRb homodimer (NR concentration 270 nM)
In short: as §1

[6] = tested on: PPARa:RXRa (NR concentration 270 nM, RXRa partner concentration 90 nM)
In short: as §1

[7] = tested on: PPARg:RXRa (NR concentration 180 nM, RXRa partner concentration 90 nM)
In short: as §1

[8] = tested on: PPARg:RXRa 270nM:90nM, anti-RXR (NR concentration 270 nM, RXRa partner concentration 90 nM)
In short: as §1

[9] = tested on: PPARg:RXRa 30nM:10nM, anti-RXR (NR concentration 30 nM, RXRa partner concentration 10 nM)
In short: as §1

[10] = tested on: PPARg:RXRa 90nM:30nM, anti-RXR (NR concentration 90 nM, RXRa partner concentration 30 nM)
In short: as §1

[11] = tested on: PPARg:RXRa DBDmut IVT, anti-RXR (DBD mutation: RXRa K156A/R161A, NR concentration 270 nM, RXRa partner concentration 90 nM)
In short: as §1

[12] = tested on: PPARg:RXRa IVT, anti-PPARg (NR concentration 270 nM, RXRa partner concentration 90 nM)
In short: as §1

[13] = tested on: PPARg DBDmut:RXRa IVT, anti-PPARg (DBD mutation: PPARg1 K132A/R137A, NR concentration 270 nM, RXRa partner concentration 90 nM)
In short: as §1

[14] = tested on: PPARg DBDmut IVT, anti-PPARg (DBD mutation: PPARg1 K132A/R137A, NR concentration 270 nM)
In short: as §1

[15] = tested on: PPARg homodimer (NR concentration 180 nM)
In short: as §1

[16] = tested on: PXR:RXRa (NR concentration 270 nM, RXRa partner concentration 90 nM)
In short: as §1

[17] = tested on: PXR homodimer (NR concentration 270 nM)
In short: as §1

[18] = tested on: RARa:RXR (NR concentration 270 nM, RXRa partner concentration 90 nM)
In short: as §1

[19] = tested on: RARa homodimer (NR concentration 270 nM)
In short: as §1

[20] = tested on: RARb:RXRa (NR concentration 270 nM, RXRa partner concentration 90 nM)
In short: as §1

Sequence	PBM binding z-score [1]	PBM binding z-score [2]	PBM binding z-score [3]	PBM binding z-score [4]	PBM binding z-score [5]	PBM binding z-score [6]	PBM binding z-score [7]	PBM binding z-score [8]	PBM binding z-score [9]	PBM binding z-score [10]	PBM binding z-score [11]	PBM binding z-score [12]	PBM binding z-score [13]	PBM binding z-score [14]	PBM binding z-score [15]	PBM binding z-score [16]	PBM binding z-score [17]	PBM binding z-score [18]	PBM binding z-score [19]	PBM binding z-score [20]
GCTGCTTGGTCAACTGATGGTCAGCTAAAGCTCG	-0.663	-0.552	-0.675	-0.752	-0.593	-0.414	-0.68	-0.367	-1.15	-0.725	0.408	0.0173	-0.74	-1.06	-0.674	-0.491	-0.859	-0.138	-0.784	1.24
TCGAGTAGGTTAGTCGGGTCATTCAGCCAACATA	1.62	1.62	0.312	1.98	-0.941	3.14	1.39	2.4	1.36	1.95	2.57	3.67	-0.174	-0.903	1.13	2.57	1.01	2.77	-0.535	1.79
TAGCCTAGGTCATGGGCCACTATACCACGCGAAC	4.16	3.63	0.886	2.81	0.0878	4.15	4.04	4.19	1.48	3.31	2.09	3.43	0.102	-0.16	1.27	1.72	-0.144	2.66	-0.0929	3.8
ATCTCTAGGTAACATGTTCAGTGAAAGAGAGGAC	0.248	0.254	-0.139	0.402	0.902	0.519	1.15	1.25	0.432	1.07	3.39	2.6	1.47	1.39	-0.116	0.0539	-0.0105	0.322	-0.388	0.433
CCTAGGAGGCCAATCTGGGTCACTCAAGGCTTGA	1.29	2.42	-0.439	1.35	-1.2	3.35	2.59	2.49	0.067	1.85	4.15	5.21	-0.00134	-1.3	0.591	1.97	-0.291	1.64	-0.236	1.94
CGTCCATGGTCAGCAGGTCAGTGAAAGCGACGTG	0.175	-0.104	-0.348	-0.0301	-0.987	0.781	-0.0482	-0.0239	-0.823	-0.464	0.0989	0.518	-0.843	-0.979	-0.43	0.159	-0.486	0.728	-0.616	2.28
ACTACAGGGTCATCGTAGGCCAGAGTACGCACAG	6.89	5.5	0.216	4.08	0.987	5.89	5.88	5.25	2.32	3.77	1.66	3.47	2.18	1.55	1.49	4.76	0.458	4.67	0.217	4.45
CCGACTAGGGCAAAGGTTACCATACTCAGTACGA	2.31	2.04	0.518	2.49	-0.304	6.31	11.2	8.96	9.02	9.62	5.49	6.42	0.866	0.896	2.04	2.23	-0.079	3.59	0.449	2.85
TCGAGTAGGTTAGGGGCATTCACAATGGCGTCGA	0.495	0.167	-0.286	0.973	-0.112	1.38	1.01	1.84	1.59	1.94	2.39	1.39	-0.325	-0.622	0.582	0.481	0.107	0.506	-0.0724	0.977
AGTCAAAGTTCATCTAGGTTACGTAAGATATGCT	6.68	6.16	6.06	3.95	2.11	4.96	6.9	6.6	4.02	5.95	1.81	4.48	1.59	1.1	2.63	5.66	10.7	4.25	1.94	4.99
TTACCAAGGTGACAGGTCGTTGATGCACGCCTTG	0.924	1.02	0.111	0.582	-0.664	2.56	3.23	4.37	1.99	3.62	2.31	3.79	0.46	0.0595	1.64	0.764	0.0726	1.14	-0.207	2.05
ACAGACAGGTGATGAATGTAACTCAGGCTATCAT	-0.237	-0.163	0.164	0.1	-0.131	0.166	0.735	-0.0666	0.338	-0.0676	0.0883	0.304	0.806	0.471	0.379	-0.102	-0.0195	0.181	0.656	0.0754
CAAACTAGGTCACCAGAAGGTCAAAGTCCGCATG	6.14	6.04	4.65	5.24	1.41	6.22	9.74	7.94	6.18	7.98	8.93	9	4.64	2.7	9.04	5.96	2.47	7.6	3.53	5.18
GCTTACGGTTCAAAGGTTATAGCATGAATAGAAT	4.43	4.34	0.505	4.04	-0.0859	5.44	4.71	5.6	2.92	5.08	-0.685	0.999	0.711	0.999	0.99	4.71	0.601	6.22	0.458	2.33
CGAACTAGGTCAAGCACAGTGAATCTCCGCACGC	4.1	2.35	0.195	1.67	-0.136	4.74	7.62	6.72	4.49	6.09	8.33	8.4	5.79	3.74	2.82	1.18	-0.61	2.31	0.512	3.98
ATCTCTAGGTAAGACTCTGTTCAGTGAAGAACGC	0.455	0.64	0.527	0.145	0.866	0.0687	0.000617	0.133	0.343	0.426	2.14	1.19	0.717	0.753	0.889	-0.0649	0.53	0.421	1.18	0.151
CAAACTAGGTCACAGAGGTCAGAGTCCGTGCGTA	6.35	5.23	4.71	4.72	0.859	6.11	9.99	7.88	6.14	7.84	8.64	9.29	2.49	1.4	4.05	5.59	7.79	5.97	1.84	5.11
TCTGTTAGTTGATTAGGGCAACCGAAACAGCGGA	0.614	0.576	0.141	0.571	1.9	0.523	0.000964	1.9	3.28	2.74	1.71	1.89	1.51	1.52	1.09	0.57	0.354	0.456	0.969	1.19
GGAACGAGCGCATTCGAGTTGATAGCATGGCGAT	-1.63	-0.936	-0.9	-1.41	-1.24	-1.94	0.379	-1.09	-0.954	-1.27	-0.641	-0.81	-0.918	-0.781	-1.13	-0.904	-0.628	-1.29	-0.875	-1.26
TCTTGTAGATCACCAGGAGGTTAAGAAAGATCGA	0.307	1.28	-0.0899	0.866	-0.174	1.39	-0.000569	1.19	2.45	1.52	1.92	1.27	0.392	0.634	-0.00402	0.915	-0.00438	1.15	-0.698	0.672
CCGACTGGGGCGTAAGGTTACCATAAGCCAGCCC	0.247	1.35	-0.338	0.704	-1.25	1.35	1.19	2.42	0.143	1.7	0.446	0.275	-1.37	-0.827	0.0631	0.213	-0.391	0.883	-0.676	1
ATCTCTAGGTGAAGTTCAGTGAAAGATCGATAGA	0.465	0.465	0.0389	0.0201	0.118	1.88	1.57	1.74	0.453	1.35	4.94	4.09	1.05	1.05	0.329	0.872	0.828	0.684	0.618	1.7
CGGAGTAGGTTATGGGGCATTCAGGCAACGGTGA	0.339	0.3	0.0885	0.718	-0.187	2.92	4.95	5.93	5.09	6.03	4.84	5.14	0.983	-0.0364	1.28	0.209	0.125	0.151	0.386	0.965
CCTGCTGGGTCATGGTCAGCTAATCTACAGTATG	2.47	1.59	-0.658	1.42	-0.697	3.32	1.97	2.53	0.317	1.69	2.64	2.73	-0.296	0.15	0.949	1.24	-0.638	2.02	-0.488	3.35
CCAGACAAGTGAAAGGTAACTCAGTCTGGTACGC	-0.0838	0.254	-0.234	0.206	-0.315	1.07	1.42	2.61	0.692	1.77	-0.0186	0.0117	-0.187	-0.255	0.888	0.0621	-0.0763	0.166	0.124	0.247
CGAACTAGGTCAAGGACAGTGAATCTCCGCACGC	3.29	2.29	0.163	1.51	-0.597	4.64	7.4	6.24	3.8	6.11	8.2	8.25	4.79	1.98	2.91	1.18	-0.052	2.3	0.629	3.94
